Assay results reported in ChEMBL document CHEMBL3988442, “University of Dundee, Small-Polar-MMV Screening Library” (2021).
Screen size: about 69,000 compounds; about 1,000 (1.4%) showed an effect of 50% or more. The sample as a whole holds a higher share of strong results than the screen did.

System: Leishmania donovani
Test: Leishmania intramacrophage assay
Type: functional, organism-based
Parameters: scale not given: in the data most compounds retested in dose-response had high values

Cc1noc(CN(Cc2cccc(C#N)c2)Cc2ccco2)n1
Percent Effect (30.3 µM, […]): -9.737%

O=C(c1cnccn1)N1CCN2C[C@H](OCC3CC3)C[C@H]2C1
Percent Effect (30.3 µM, […]): -6.525%

Cc1cc(Cc2ccccc2)cc(C2CCCNC2)n1 (configuration not stated)
Percent Effect (30.3 µM, […]): 19.14%

Cc1cccc(Cc2cc(C)nc(C3CCCNC3)c2)c1 (configuration not stated)
Percent Effect (30.3 µM, […]): 59.44%

Cc1cc(Cc2cccc(C(F)(F)F)c2)cc(C2CCCNC2)n1 (configuration not stated)
Percent Effect (30.3 µM, […]): 91.42%

Cc1cc(Cc2ccccc2C)cc(C2CCCNC2)n1 (configuration not stated)
Percent Effect (30.3 µM, […]): 39.73%

Cc1cc(Cc2ccccc2F)cc(C2CCCNC2)n1 (configuration not stated)
Percent Effect (30.3 µM, […]): 9.469%

Cc1cc(Cc2ccc(F)cc2)cc(C2CCCNC2)n1 (configuration not stated)
Percent Effect (30.3 µM, […]): 22.51%

CC(O)CCN(C)C(=O)Nc1ccc(Br)cc1 (configuration not stated)
Percent Effect (30.3 µM, […]): -0.06572%

Cc1ccc(CNC(=O)CN2CCCC(Cn3cncn3)C2)cc1 (configuration not stated)
Percent Effect (30 µM): 15.14%

Nc1nc(N2CCCCCC2)ncc1C(=O)NCc1ccc(F)c(Cl)c1
Percent Effect (30.3 µM, […]): 1.039%

CC(CO)CSc1ncnc2[nH]ncc12 (configuration not stated)
Percent Effect (30.3 µM, […]): -17.01%

O=C(O)C(F)(F)F.O=C(O)C(F)(F)F.O=C1COC2(CCN(Cc3cccnc3)CC2)CN1
Percent Effect (30.3 µM, […]): 22.41%

CC(C)Nc1nc2c(c(NC3CC3)n1)CCN(C(=O)C1CCOC1)CC2 (configuration not stated)
Percent Effect (30.3 µM, […]): 26.08%

CC(C)Nc1nc2c(c(NC3CC3)n1)CCN(C1CCOCC1)CC2
Percent Effect (30.3 µM, […]): 70.3%

Cc1nc2c(c(NC(C)C)n1)CCN(C1CCOCC1)CC2.O=C(O)C(F)(F)F
Percent Effect (30.3 µM, […]): 14.91%

CC(C)N(CCO)C(=O)C1CCC(=O)N(CCc2cccc(F)c2)C1 (configuration not stated)
Percent Effect (30.3 µM, […]): 21.22%

OCC1(Cc2ccc(Cl)cc2)CCN(Cc2cccnc2)CC1
Percent Effect (30.3 µM, […]): 13.26%

Cc1n[nH]c(C)c1NC(=O)Nc1cccnc1N1CCCC1
Percent Effect (30.3 µM, […]): -22.16%

CSc1ccc2cc(CN(C)CCO)c(=O)[nH]c2c1
Percent Effect (30.3 µM, […]): 10.15%

CNCc1cn(C2CCN(CCC(C)c3ccccc3)CC2)nn1 (configuration not stated)
Percent Effect (30.3 µM, […]): 69.72%

COCc1cn(C2CCN(CCC(C)c3ccccc3)CC2)nn1 (configuration not stated)
Percent Effect (30.3 µM, […]): 15.55%

CC(CCN1CCC(n2cc(CCO)nn2)CC1)c1ccccc1 (configuration not stated)
Percent Effect (30.3 µM, […]): 17.91%

Cc1noc(C)c1CCCNC(=O)C1CCCN(C(=O)C2CC2)C1 (configuration not stated)
Percent Effect (30.3 µM, […]): 17.01%

CCSc1cc(C(=O)NCc2ccc(C(=O)NC)cc2)ccn1
Percent Effect (30.3 µM, […]): -0.2287%

CCSc1cc(C(=O)NCCNC(=O)Cc2ccccc2)ccn1
Percent Effect (30.3 µM, […]): 42.53%

CCSc1cc(C(=O)NCc2ccccc2O)ccn1
Percent Effect (30 µM, 30.03 µM): 52.62%

CNCC(=O)N[C@H]1CN(c2nc(C)c3c(n2)CCCC3)C[C@@H]1C1CC1
Percent Effect (30.3 µM, […]): 61.72%

CNc1nc(N2C[C@H](NC(=O)CCOC)[C@@H](C3CC3)C2)nc2c1CCC2
Percent Effect (30.3 µM, […]): 20.37%

COCCC(=O)N[C@H]1CN(c2nc(C)c3c(n2)CCCC3)C[C@@H]1C1CC1
Percent Effect (30.3 µM, […]): -3.355%

Cc1ccc(CN(C)C(=O)c2cnsn2)cc1
Percent Effect (30.3 µM, […]): 19.42%

CCn1nc(CC(C)C)cc1C(=O)N1CC(c2ccncc2)C1
Percent Effect (30.3 µM, […]): 24.78%

CCC(C(=O)NCCc1nc(C)cc(C(F)(F)F)n1)n1cccn1 (configuration not stated)
Percent Effect (30.3 µM, […]): 69.8%

CCOCC(=O)NCCc1nc(C)cc(C(F)(F)F)n1
Percent Effect (30.3 µM, […]): -29.08%

CCC(C(=O)NCc1nc(C)cc(C(F)(F)F)n1)n1cccn1 (configuration not stated)
Percent Effect (30.3 µM, […]): 13.87%

O=C(CC1NC(N2CCc3ccccc3C2)=NC1=O)Nc1ccccc1 (configuration not stated)
Percent Effect (30.3 µM, […]): 4.892%

COCCC(=O)N1CCN(CC(C)C)c2nc(C)ccc2C1.O=C(O)C(F)(F)F
Percent Effect (30.3 µM, […]): 8.451%

CC1(NC(=O)Cc2cccs2)CCS(=O)(=O)C1 (configuration not stated)
Percent Effect (30.3 µM, […]): 19.51%

CC(C)CCn1nc2ccc(S(=O)(=O)N3CCOCC3)cn2c1=O
Percent Effect (30.3 µM, […]): -38.47%

CCn1nc2ccc(S(=O)(=O)N3CCSCC3)cn2c1=O
Percent Effect (30.3 µM, […]): 8.958%

CC(C)Cn1nc2ccc(S(=O)(=O)N3CCC(C)CC3)cn2c1=O
Percent Effect (30.3 µM, […]): 58.76%

CCN(C)S(=O)(=O)N(Cc1cscn1)c1ccccc1
Percent Effect (30.3 µM, […]): -18.14%

Cc1nc(C2CCCN2CCCS(N)(=O)=O)no1 (configuration not stated)
Percent Effect (30 µM): 6.42%

Cc1ccc(-c2cc(C(=O)NCCCc3csc(N)n3)[nH]n2)o1
Percent Effect (30.3 µM, […]): -46.01%

Cn1cccc1-c1cc(C(=O)NCCCc2csc(N)n2)[nH]n1
Percent Effect (30.3 µM, […]): 54.27%

Cc1ccc(-c2cc(C(=O)NCCCc3csc(N)n3)[nH]n2)s1
Percent Effect (30.3 µM, […]): 19.81%

Cc1ccc(N2CC[C@@H]3O[C@@H](COCc4cccnc4)CC[C@@H]32)nn1.O=C(O)C(F)(F)F.O=C(O)C(F)(F)F
Percent Effect (30.3 µM, […]): -9.892%

CCN1CC2(CCNCC2)COc2ccccc2S1(=O)=O.O=C(O)C(F)(F)F
Percent Effect (30 µM, 30.03 µM): 13.53%

O=C(c1ccn(COc2ccc(F)cc2)n1)N1CCCCCC1
Percent Effect (30.3 µM, […]): -66.53%

CC(C)c1ccc(OCn2ccc(C(=O)N3CCCC3)n2)cc1
Percent Effect (30 µM, 30.03 µM): 59.3%

O=C(c1ccn(COc2ccc(F)cc2)n1)N1CCCC1
Percent Effect (30.3 µM, […]): 0.02157%

Cc1nsc(C(=O)NCCc2ccc(Cl)cc2)n1
Percent Effect (30.3 µM, […]): 25.28%
